Screening results: PubChem BioAssay, The Scripps Research Institute Molecular Screening Center
HTR5A inv ctr – inverse agonist of human HTR5A in OPRM1-OPRD1 counter-screen | AID 504634 | 340,000 compounds, 0.083% hits | HTR5A cell line, luminescence, inverse agonism | inhibition, % at 9.3 µM | P47898; in the data active = inhibition mostly above about 23%, no sharp cut-off; inactive = mostly below about 18%
Target sequence (P47898 whole entry, looked up): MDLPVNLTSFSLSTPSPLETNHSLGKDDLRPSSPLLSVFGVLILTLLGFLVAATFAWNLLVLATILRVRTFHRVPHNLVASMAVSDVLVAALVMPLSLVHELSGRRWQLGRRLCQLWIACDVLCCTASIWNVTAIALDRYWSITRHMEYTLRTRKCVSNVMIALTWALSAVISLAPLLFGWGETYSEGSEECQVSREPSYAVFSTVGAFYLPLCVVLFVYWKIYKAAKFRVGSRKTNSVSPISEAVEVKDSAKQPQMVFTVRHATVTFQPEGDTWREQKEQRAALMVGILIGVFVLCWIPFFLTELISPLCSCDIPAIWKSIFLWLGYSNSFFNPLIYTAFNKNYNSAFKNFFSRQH
MOR-DOR inv ag – mu-delta opioid heterodimer inverse agonism | P35372+P41143 | cell-based MOR-DOR heterodimer luminescence | inhibition, % at 9.3 µM | 340,000 compounds, 0.21% hits | AID 504357; in the data active = inhibition above about 22%, passing the limit was not always enough
HTR5A ag ctr – counter-screen for OPRM1-OPRD1 agonists: human HTR5A agonism. P47898. HTR5A agonist assay, luminescence, cell-based. activation, % at 9.3 µM. 340,000 compounds, 0.61% hits; in the data active = activation mostly above about 9.5%, no sharp cut-off; inactive = mostly below about 7.6%
OPRM1-OPRD1 ag – agonists of human mu-delta opioid receptor heterodimerization; 340,000 compounds, 0.3% hits; cells, OPRM1-OPRD1 heterodimerization, luminescence; P35372+P41143; AID 504326; activation, % at 9.3 µM; in the data active = activation above about 18%
Numbers stand for hits; 0 = inactive. In the library only some 1.1% were active in any assay of this set; here they are far more common.

SMILES | HTR5A inv ctr | MOR-DOR inv ag | HTR5A ag ctr | OPRM1-OPRD1 ag
CC(C)(C)C(=O)NC(=S)NNC(=O)c1ccc(-c2ccccc2)cc1 | 87 | 30 | 0 | 0
COc1cc(Cl)c(C)cc1NC(=O)CNC(C)c1ccccc1OC (stereo unspecified) | 0 | 0 | 10 | 0
COc1ccc(C)cc1NC(=O)NC1CCCc2ccccc21 (stereo unspecified) | 0 | 0 | 0 | 0
COCCNC(=O)C(c1ccccc1F)N(C(=O)C(=O)NC1CCCC1)C1CCCCC1 (stereo unspecified) | 0 | 0 | 0 | 0
COc1ccc2ncc(S(=O)(=O)c3ccccc3)c(N3CCN(c4ccccc4)CC3)c2c1 | 0 | 0 | 0 | 0
COc1cccc(C(=O)/C=C/c2ccc(OCC#N)c(OC)c2)c1 | 0 | 0 | 0 | 0
CCN(CC)S(=O)(=O)c1ccc(N2CCN(C)CC2)c(NC(=O)CN2C(=O)NC3(CCCCC3)C2=O)c1 | 0 | 0 | 0 | 0
O=C1Nc2ccccc2Nc2ccccc21 | 0 | 0 | 0 | 0
COc1ccc(C)c2sc(N(CCCN(C)C)C(=O)c3ccc(S(=O)(=O)N4CCc5ccccc5C4)cc3)nc12 | 0 | 0 | 21 | 30
COc1ccc(/C(C)=N/Nc2nncc3ccccc23)cc1 | 0 | 0 | 0 | 0
COCCN(C(=O)c1cc(-c2ccccc2Cl)nc2ccccc12)c1c(N)n(CC(C)C)c(=O)[nH]c1=O | 0 | 0 | 0 | 0
Cc1ccc(-c2nnc(N3CCN(c4ccccn4)CC3)c3ccccc23)cc1 | 0 | 0 | 12.6 | 0
Cc1cccc(N=C2CSC(=O)N2)c1 | 0 | 0 | 0 | 0
Cc1ccc(-c2nnc(-c3ccccc3Br)o2)cc1 | 0 | 0 | 0 | 0
CCOCc1nnc(NC(=O)c2cc(OC)c(OC)cc2[N+](=O)[O-])s1 | 0 | 0 | 12.1 | 0
Cn1c(NC(=O)COc2ccccc2)cc(=O)n(C)c1=O | 0 | 0 | 0 | 0
COc1ccc(Cn2nnnc2C(c2cc3cccc(C)c3[nH]c2=O)N2CCN(C)CC2)cc1 (stereo unspecified) | 0 | 0 | 0 | 0
COC(=O)c1cc(S(=O)(=O)NCC2CCN(Cc3ccc(F)cc3)CC2)cn1C | 0 | 0 | 0 | 0
CCOC1Cc2ccccc2N(C(N)=O)c2ccccc21 (stereo unspecified) | 0 | 0 | 0 | 0
COc1cc(S(=O)(=O)NCc2cccnc2)c(OC)cc1Br | 0 | 0 | 10.0 | 0
O=C(Nc1ccc(Nc2ccccc2)cc1)c1c(Cl)cccc1Cl | 0 | 0 | 0 | 0
Cc1ccc(NC(=O)/C=N/OCC(=O)NCc2ccccc2Cl)cc1 | 0 | 0 | 13.9 | 0
CCOc1ccc(/C(O)=C2/C(=O)C(=O)N(CCCN3CCOCC3)C2c2ccc(F)cc2)cc1C (stereo unspecified) | 0 | 0 | 0 | 0
Cc1cccc(C)c1OCC(=O)OC/C(O)=C(\C#N)c1nc2ccccc2[nH]1 | 0 | 0 | 0 | 0
c1ccc2c(SCc3cn4ccccc4n3)nncc2c1 | 0 | 0 | 0 | 0
SMILES | HTR5A inv ctr | MOR-DOR inv ag | HTR5A ag ctr | OPRM1-OPRD1 ag
Nc1ccc2c(c1Cl)C(=O)c1ccc(N)c(Cl)c1C2=O | 0 | 0 | 0 | 0
CC1CC(C)(C)CC2(C1)NC(=O)N(CC(=O)N1CCN(S(=O)(=O)c3ccc(F)c(F)c3F)CC1)C2=O (stereo unspecified) | 0 | 0 | 0 | 0
O=C(N/N=C/c1ccccn1)c1ccc(NC(=O)c2ccc(F)cc2)cc1 | 0 | 0 | 14 | 0
O=C(CCNC(=O)C1CCN(S(=O)(=O)c2ccc(F)cc2)CC1)Nc1nccs1 | 0 | 0 | 10.2 | 0
O=C(N/N=C/c1ccc([N+](=O)[O-])cc1)c1cc(-c2ccc3c(c2)OCO3)n[nH]1 | 0 | 0 | 13 | 0
COC(=O)CCC(=O)c1oc2ccc(Br)cc2c1N | 0 | 0 | 11.7 | 0
CCOC(=O)c1c(C)[nH]c(C)c1C(=O)COC(=O)CCc1ccccc1 | 0 | 0 | 13.1 | 0
O=C1Nc2ccccc2S/C1=C/Nc1cccc(Cl)c1 | 0 | 0 | 13.5 | 23.3
CCS(=O)(=O)c1nc(S(=O)(=O)c2ccc(C)cc2)c(N2CCOCC2)s1 | 0 | 0 | 11.2 | 0
COc1ccc2oc(C(=O)CCC(=O)O)c(N)c2c1 | 0 | 0 | 0 | 0
N#Cc1ccc(Nc2nc(-c3ccc(O)cc3O)cs2)cc1C(F)(F)F | 0 | 0 | 13 | 0
Cc1noc(C)c1NC(=O)N(C)C[C@H]1Oc2ccc(NS(=O)(=O)c3c(C)noc3C)cc2C(=O)N([C@H](C)CO)C[C@@H]1C | 0 | 0 | 0 | 0
CCOc1cccc2sc(N(CCCN(C)C)C(=O)c3ccc(S(=O)(=O)N(CC)Cc4ccccc4)cc3)nc12 | 0 | 0 | 0 | 0
O=C1c2ccccc2C(=O)N1CC1c2ccccc2CCN1C(=O)CN1CCOCC1 (stereo unspecified) | 0 | 0 | 10.6 | 0
CC(C)(C)OC(=O)N1CCC[C@H]1C(=O)Nc1ccc(Br)cc1 | 0 | 0 | 0 | 0
CC(=O)Nc1ccc(S(=O)(=O)N[C@@H](C)C(=O)OCC(=O)c2ccc(C)cc2)cc1 | 0 | 0 | 0 | 0
CNC(=S)N1CCn2cccc2C1c1ccc(F)cc1 (stereo unspecified) | 0 | 0 | 8.0 | 0
Cc1cccc(NS(=O)(=O)c2ccc(C)c(C(=O)NCCCN3CCOCC3)c2)c1 | 0 | 0 | 0 | 0
CCn1c(C)nc2cc(C(=O)NN=C(C)c3ccc(C#N)cc3)ccc21 | 0 | 0 | 13 | 0
CC(=O)N1c2c(cc(Br)cc2S(=O)(=O)N2CCN(c3ccccn3)CC2)CC1C (stereo unspecified) | 0 | 0 | 0 | 0
Cc1ccc(N(C(=O)c2snc(C(N)=O)c2N)C(C(=O)NC2CCCC2)c2ccncc2)cc1 (stereo unspecified) | 0 | 0 | 0 | 0
COc1cccc(-n2c(=S)sc3c(=O)n(-c4ccccc4OC)c(=S)[nH]c32)c1 | 0 | 0 | 8.9 | 0
O=C(NC(=S)Nc1ccc(O)cc1)c1ccccc1Cl | 0 | 0 | 0 | 0
COc1ccc(S(=O)(=O)N2CCN(CC(=O)NCCc3cccs3)CC2)cc1 | 0 | 0 | 0 | 0
Cc1c(CCOC(=O)CC23CC4CC(CC(C)(C4)C2)C3)sc[n+]1CC(=O)c1ccccc1 | 0 | 0 | 13 | 0
SMILES | HTR5A inv ctr | MOR-DOR inv ag | HTR5A ag ctr | OPRM1-OPRD1 ag
CCC(=O)Nc1nc2ccccc2n1Cc1ccc(Cl)cc1 | 0 | 0 | 14 | 0
CCn1c(NCc2ccccn2)nc2c1c(=O)n(C)c(=O)n2C | 0 | 0 | 13.9 | 0
c1ccc(C(c2c[nH]c3ccccc23)c2c[nH]c3ccccc23)nc1 | 0 | 0 | 31.8 | 0
CC1CN(N=Cc2ccc([N+](=O)[O-])o2)C(=N)O1 (stereo unspecified) | 0 | 0 | 8.2 | 0
COc1cc(C#Cc2c(-c3cncn3C)n(C)c3ccc(-c4cnc(OC)nc4)cc23)cc(OC)c1 | 0 | 0 | 12 | 0
CCCc1nc2ccc(NC(=O)c3cccs3)cc2c(=O)n1Cc1ccc(Cl)cc1 | 0 | 0 | 0 | 0
CCN1CCN(c2ccc(NC(=O)c3ccc4c(c3)[nH]c(=O)n4Cc3ccc(F)cc3)cc2)CC1 | 0 | 0 | 12.0 | 0
COC(=O)c1cc(S(=O)(=O)N2CCC(C)CC2)ccc1F | 0 | 0 | 9.7 | 0
CCn1nc(NC(=O)C(C)C)c2cc3cccc(C)c3nc21 | 0 | 0 | 11 | 0
CCc1cc2cc(C)ccc2nc1SCC(=O)NC1CCCC1 | 0 | 0 | 0 | 0
O=C(OCC(=O)N1CCOCC1)c1cc2ccccc2oc1=O | 0 | 0 | 0 | 0
